Results on 16 compounds are retold here after PubChem BioAssay (NCATS).

Assay [1] is described as follows: Cell Viability - LYMP2-004 (AID 966). Further: nearly all actives have a fitted effect of over 65% in size. In outline:
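qHTS cytotoxicity: human lymphoblastoid line, 24 hr compound treatment, 37 C, complete medium. Viability read as cellular ATP via luciferase luminescence; tetraoctylammonium bromide served as positive control.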

Assay [2] in a line: Cell Viability - LYMP2-009 (AID 968). Further: nearly all actives have a fitted effect of over 55% in size.
A short description of assay [3]: Cell Viability - LYMP2-011 (AID 969). Further: nearly all actives have a fitted effect of over 60% in size. The method in brief: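 In this qHTS cytotoxicity format, compounds are tested across concentrations on human lymphoblastoid cells in complete medium for 24 hours at 37 C. Viability is taken as cellular ATP measured by luciferase luminescence.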
Assay [4] is described as follows: Cell Viability - LYMP2-013 (AID 970). Further: nearly all actives have a fitted effect of over 55% in size. In outline: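 Cytotoxicity is scored as a concentration-dependent drop in intracellular ATP in human lymphoblastoid cells after 24 hr compound exposure at 37 C. ATP is quantified by luciferase luminescence, and AC50 values come from Hill-equation modeling.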
Assay [5] can be described thus: Cell Viability - LYMP2-017 (AID 972). Further: nearly all actives have a fitted effect of over 55% in size. The method in brief: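 Cytotoxicity is scored as a concentration-dependent drop in cellular ATP in a human lymphoblastoid line after 24 hr treatment at 37 C. Values are AC50s from Hill-equation modelling.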
Assay [6] is described as follows: Cell Viability - LYMP2-021 (AID 974).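 Further: compound exposure lasts 24 hours at 37 °C; nearly all actives have a fitted effect of over 55% in size.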 The method in brief: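 Loss of cellular ATP, measured with a luciferase-based CellTiter-Glo readout, serves as the toxicity signal in human lymphoblastoid cells treated for 24 hours at 37 C. Potency is reported as AC50 from a standard Hill model.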
Assay [7] in a line: Cell Viability - LYMP2-023 (AID 975). Further: nearly all actives have a fitted effect of over 55% in size. The method in brief: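 Steps: seed 2500 human lymphoblastoid cells per well, incubate 5 hr at 37 C, add compound for 24 hr at 37 C, add CellTiter-Glo, hold 30 min at room temperature, read luminescence. AC50 derived by Hill modelling.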
Assay [8] in a line: Cell Viability - LYMP2-003 (AID 965).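 Further: cells exposed to compounds for 24 h before reading; nearly all actives have a fitted effect of over 50% in size.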 The method in brief: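 Human lymphoblastoid LYMP2-003 cells, 2500/well, exposed to compounds for 24 h at 37 C in complete medium. Viability read as intracellular ATP by CellTiter-Glo luminescence; AC50 from Hill-equation fits of qHTS concentration-response data.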
Assay [9] can be described thus: Cell Viability - LYMP2-005 (AID 967). The method in brief: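 Human lymphoblastoid LYMP2-005 cells, 2,500 per well in complete medium, rested 5 h at 37C then compound-treated 24 h at 37C. Intracellular ATP read by CellTiter-Glo luminescence after 30 min at room temperature; AC50 from Hill-equation fits of concentration-response data.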
A short description of assay [10]: Cell Viability - LYMP2-015 (AID 971). Further: nearly all actives have a fitted effect of over 55% in size. The method in brief:
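Cells are seeded at 2500 per well and incubated 5 hr at 37 C. Compounds are added across a concentration series for 24 hr at 37 C. CellTiter-Glo is added, and luminescence is read after 30 min at room temperature.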

The structures appear in SMILES notation. Records with an inconclusive call do not appear. Calls of active or inactive are those of the source. The call rests on the fitted dose curve; in most records, active means well fitted curve in the direction sought with a large enough effect; inconclusive means small, poorly fitted or top-dose-only effect, or another doubt; inactive means no such curve, though single readings can be large; an effect the other way counts as inactive or inconclusive.
Potency means the concentration at half of the fitted maximal effect.

Consider `C[C@H]1CC[C@@H]2[C@@H](C)[C@H]3[C@H](C[C@H]4[C@@H]5CC=C6CC(O[C@@H]7O[C@H](CO)[C@H](O)[C@H](O[C@@H]8O[C@H](CO)[C@@H](O)[C@H](O)[C@H]8O)[C@H]7O[C@H]7O[C@@H](C)[C@H](O)[C@@H](O)[C@H]7O)CC[C@]6(C)[C@H]5CC[C@]34C)N2C1` (stereo partly drawn), for which the Potency in assay [1] is 50.1 µM (active); in assay [2], 39.8 µM (active); in [3], 39.8 µM (active); in assay [4] it was 39.8 µM (active); in assay [5], 50.1 µM (active); in [6], 50.1 µM (active). Further, the Potency in assay [7] was 39.8 µM (active).
For `O=Cc1ccco1`, the Potency result in assay [8], in [1], in [9], in [2], in assay [3] and in assay [4] was “inactive” throughout. Besides, the Potency entry in assay [10], in assay [5], in assay [6] and in [7] was “inactive” in each case.
`O=C1C=CC(=O)C=C1`: the Potency result in [8] and in [9] was “inactive” each time. Besides, the Potency in assay [2] is 50.1 µM (active); in assay [3], 50.1 µM (active); in assay [4], 39.8 µM (active); in assay [10] it was 31.6 µM (active); in assay [5], 50.1 µM (active); in assay [6], 31.6 µM (active).
For the compound `O=[N+]([O-])c1ccccc1`, the Potency result in [8], in [1], in assay [9], in assay [2], in assay [3] and in [4] was “inactive” each time. The Potency entry in assay [10], in [5], in [6] and in assay [7] was “inactive” in each case.
On to `CCCCCCCCOC(=O)c1ccccc1C(=O)OCCCCCCCC`, for which the Potency entry in [8], in [1], in assay [9], in [2], in assay [3] and in assay [4] was “inactive” each time. Moreover, the Potency entry in assay [10], in assay [5], in [6] and in [7] was “inactive” each time.
As to `Clc1ccccc1Cl`, the Potency entry in [8], in [1], in assay [9], in [2], in assay [3] and in [4] was “inactive” each time. For the same compound, the Potency entry in assay [10], in assay [5], in assay [6] and in assay [7] was “inactive” each time.
As to `ClC(Cl)(Cl)Cl`, the Potency result in [8], in [1], in assay [9], in [2], in assay [3] and in assay [4] was “inactive” in each case. Also, the Potency entry in [10], in [5], in assay [6] and in assay [7] was “inactive” in each case.
Turning to `ClC=C(Cl)Cl`, the Potency entry in [8], in [1], in assay [9], in assay [2], in assay [3] and in assay [4] was “inactive” each time. The Potency entry in [10], in assay [5], in assay [6] and in [7] was “inactive” throughout.
As for `S=C=S`, the Potency result in assay [8], in assay [1], in [9], in assay [2], in assay [3] and in [4] was “inactive” in each case. Besides, the Potency result in [10], in assay [5], in [6] and in [7] was “inactive” throughout.
Regarding `CCOC(=O)c1ccccc1C(=O)OCC`, the Potency result in assay [8], in assay [1], in assay [9], in [2], in assay [3] and in assay [4] was “inactive” in each case. Further, the Potency result in [10], in assay [5], in [6] and in assay [7] was “inactive” each time.
For `CC(C)CCON=O`, the Potency entry in assay [8], in [1], in assay [9], in assay [2], in assay [3] and in [4] was “inactive” in each case. For the same compound, the Potency entry in assay [10], in assay [5], in [6] and in [7] was “inactive” in each case.
Take `O=[N+]([O-])c1ccc(F)c([N+](=O)[O-])c1`: the Potency result in [8], in [1], in assay [9] and in [2] was “inactive” each time.
As to `[Cl-].[Cl-].[Hg+2]`, the Potency in assay [8] was 0.794 µM (active); in [1], 0.251 µM (active); in assay [9], 0.501 µM (active); in [2] it was 10 µM (active); in assay [3] it was 12.6 µM (active); in assay [4] it was 5.01 µM (active). For the same compound, the Potency in assay [10] was 12.6 µM (active); in [5] it was 1 µM (active); in assay [6] it was 1.58 µM (active); in assay [7] it was 10 µM (active).
On to `COc1ccc2c(c1OC)C(=O)OC2C1c2cc3c(cc2CCN1C)OCO3` (stereo not drawn), for which the Potency result in assay [8], in assay [1], in assay [9], in assay [2], in assay [3] and in assay [4] was “inactive” each time. For the same compound, the Potency entry in assay [10], in [5], in assay [6] and in [7] was “inactive” throughout.
As for `CC(C)Nc1ccc(Nc2ccccc2)cc1`, the Potency is 39.8 µM (active) in assay [8]; 39.8 µM (active) in assay [1]; 31.6 µM (active) in [2]; 31.6 µM (active) in [3]; 31.6 µM (active) in assay [4]; 25.1 µM (active) in [10]. For the same compound, the Potency in assay [5] was 25.1 µM (active); in assay [6], 25.1 µM (active); in assay [7], 39.8 µM (active).
As to `Oc1cc(Cl)c(Cl)cc1Cl`, the Potency result in [8], in assay [1], in assay [9], in assay [2], in [3] and in [4] was “inactive” each time. Moreover, the Potency result in assay [10], in assay [5], in assay [6] and in assay [7] was “inactive” in each case.
